Source: PubChem BioAssay (several laboratories)
Sampled rows, rich in hits. Any-hit rate of the full collection: about 3%.
Mtb FBA inh: inhibits M. tuberculosis FBA enzyme | P9WQA3 | purified M. tuberculosis FBA, fluorescence read-out | inhibition, % at 1 µM | 360,000 compounds, 2.3% hits; in the data active means inhibition above about 27%
Rv3671c protease: inhibits the M. tuberculosis serine protease Rv3671c; P9WHR9; inhibition, % at 5.96 µM; 320,000 compounds, 0.048% hits; AID 2606; in the data active means inhibition above about 38%;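 further: extracellular domain of Rv3671c used as enzyme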
Target sequence (P9WHR9 whole entry, looked up, the tested form may be a part): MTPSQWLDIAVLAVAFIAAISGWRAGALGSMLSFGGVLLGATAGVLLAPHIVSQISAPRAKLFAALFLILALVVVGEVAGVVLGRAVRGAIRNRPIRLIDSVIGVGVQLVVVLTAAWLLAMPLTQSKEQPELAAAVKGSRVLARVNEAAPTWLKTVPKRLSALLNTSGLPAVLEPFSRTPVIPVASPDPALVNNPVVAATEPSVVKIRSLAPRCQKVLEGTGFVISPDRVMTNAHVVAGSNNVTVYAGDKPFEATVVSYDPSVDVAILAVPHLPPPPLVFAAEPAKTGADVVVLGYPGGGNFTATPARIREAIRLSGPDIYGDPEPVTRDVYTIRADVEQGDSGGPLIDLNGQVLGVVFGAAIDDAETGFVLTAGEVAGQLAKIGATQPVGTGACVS
FadD28 FP inh: inhibitors of Mycobacterium tuberculosis FadD28 bisubstrate binding; FadD28 bisubstrate probe binding, fluorescence polarization; inhibition, % at 12.5 µM; 360,000 compounds, 0.22% hits; AID 588549; in the data active means inhibition above about 8.5%, passing the limit was not always enough
GDH-TPI inh: GDH-TPI coupled enzyme inhibition counter-screen. inhibition, % at 4.8 µM. 360,000 compounds, 1.2% hits. GDH-TPI coupled enzyme counterscreen, NADH absorbance; in the data active means inhibition above about 30%
Mtb BioA inh: blocks M. tuberculosis BioA enzyme activity | purified M. tuberculosis BioA enzyme, plate reader | 360,000 compounds, 0.096% hits | inhibition, % at 9.99 µM; in the data active means inhibition above about 40%
Hits are given with their value; n = inactive; x = no result shown; + = active, no number.

SMILES	Mtb FBA inh	Rv3671c protease	FadD28 FP inh	GDH-TPI inh	Mtb BioA inh
COc1ccc(CCNC(=O)c2cc3c(=O)n4ccccc4nc3n(CC3CCCO3)c2=N)cc1 (stereo unspecified)	n	x	n	n	n
C[C@H](NC(=O)C[C@H]1C[C@H]2c3cc(NC(=O)Cc4ccncc4)ccc3O[C@H]2[C@@H](CO)O1)c1ccccc1	x	x	x	x	n
CC1(C(=O)Nc2cccc(Oc3ccccc3)c2)Cc2c(-c3ccc4c(c3)OCO4)ccnc2O1 (stereo unspecified)	n	x	n	n	n
Oc1ccc(/C=N/N(Cc2ccccc2)c2ccccc2)c(O)c1O	n	x	16	n	x
O=C(Nc1ccc2c(c1)OCO2)N[C@H]1CC[C@H](CC(=O)N2CCN(c3ccccc3)CC2)O[C@@H]1CO	x	x	x	x	n
C[C@H](CO)N1C[C@H](C)[C@H](CN(C)CC2CCOCC2)Oc2ncc(C3=CCCCC3)cc2C1=O	x	x	x	x	n
COc1ccc(NC(=O)Nc2ccc3c(c2)CC(=O)N([C@@H](C)CO)C[C@@H](C)[C@H](CN(C)Cc2ccccc2)O3)cc1	x	x	x	x	n
CCOC(=O)Cn1cc(/C=N/NC(=O)c2ccc(C#N)cc2F)c2ccccc21	n	n	n	34	n
Cc1cc(=O)oc2c3c(cc(OCC(=O)NC(C)C)c12)OC(C)(C)CC3	+	x	n	n	n
CCN(CC)CCCNC(=O)/C(=C\c1cccn1C)NC(=O)c1cccs1	n	n	n	35	x
COc1ccc(/C=C/c2nc3ccccc3n2C)cc1	n	n	n	65	x
Cn1cnc(S(=O)(=O)N2C[C@H](O)COC[C@H]3O[C@H](CC(=O)NC4CCC4)CC[C@@H]32)c1	x	x	x	x	n
OCCN1CCN(c2nc(NCc3ccco3)c3ccccc3n2)CC1	n	n	n	n	x
COc1ccc(CNCc2c(O)c(Cl)cc3c(C)c(C)c(=O)oc23)c(OC)c1	+	n	n	n	n
C[C@H]1CN([C@@H](C)CO)C(=O)Cc2cc(NC(=O)C3CCCCC3)ccc2O[C@H]1CN(C)Cc1ccc(C(=O)O)cc1	x	x	x	x	n
Cn1cc(/C=N/NC(=O)c2ccc(C#N)cc2F)c2ccccc21	n	n	n	n	x
COc1ccc(/C(C)=N/N=C2/NC(=O)CC(C(=O)O)S2)cc1 (stereo unspecified)	n	n	n	n	x
Cc1ccc(-c2nc3ncccc3o2)cc1NC(=O)c1ccccc1	n	n	n	n	x
COc1ccc(CNC(=S)Nc2ccc3nc(N4CCN(C)CC4)cc(C)c3c2)cc1	n	n	n	n	n
N#C/C(=C\c1c(N2CCOCC2)nc2ccccn2c1=O)C(=O)NC1CCS(=O)(=O)C1 (stereo unspecified)	+	n	n	n	n
Cc1cc(C)nc(NS(=O)(=O)c2ccc(N/C=C/C(=O)c3ccc(Cl)cc3)cc2)n1	n	n	n	32	n
C[C@@H]1CCCCO[C@H](CN(C)C(=O)Nc2ccccc2)[C@@H](C)CN([C@@H](C)CO)C(=O)c2cc(NC(=O)c3ccccc3)ccc2O1	x	x	x	x	n
Cc1oc2cc3oc(=O)c(CC(=O)N[C@H](C(=O)N[C@@H](C(=O)O)c4ccccc4)C(C)C)c(C)c3cc2c1C	n	n	n	n	n
O=Cc1ccc(N2CCCC2)c(F)c1	n	n	n	n	n
N=c1c(C(=O)NCc2ccco2)cc2c(=O)n3ccccc3nc2n1CC1CCCO1 (stereo unspecified)	+	n	n	n	n
SMILES	Mtb FBA inh	Rv3671c protease	FadD28 FP inh	GDH-TPI inh	Mtb BioA inh
COC(=O)[C@]1(Cc2ccccc2)N[C@H](c2ccc(-c3cc(C(C)=O)cs3)cc2)[C@@H]2C(=O)N(C)C(=O)[C@@H]21	n	n	n	34	n
Cc1ccc(C(=O)N/N=C\c2ccc(-c3ccc(Cl)cc3)o2)cn1	n	n	n	31	x
Cc1[nH]n(-c2ncc(-c3ccccc3)s2)c(=O)c1C(c1ccc(Cl)cc1)C(C#N)C#N (stereo unspecified)	n	n	8.6	n	x
CCCN(C)C[C@@H]1Oc2ncc(C#CC3CC3)cc2C(=O)N([C@H](C)CO)C[C@@H]1C	x	x	x	x	n
COc1ccc(C(=O)/C=C/c2ccc(O)cc2)c(O)c1CC=C(C)C	n	n	n	n	n
COc1cccc2c1C(=O)c1c(O)c3c(c(O)c1C2=O)CC(O)(C(=O)CO)CC3OC1CC(N(C)C)C(O)C(C)O1 (stereo unspecified)	n	x	65	n	x
N#Cc1nc(-c2ccco2)oc1N1CCCC1	189	n	n	n	x
O=C(Nc1cccc(F)c1)N1C[C@@H]2[C@H](c3ccccc31)[C@@H](CO)N2C(=O)Cc1ccccn1	x	x	x	x	n
COCc1nc(-c2ccc(-c3ccc(OC)cc3)nc2OC)no1	+	n	n	n	n
CN(C)CC(=O)Nc1ccc2c(c1)[C@H]1C[C@H](CC(=O)NCc3cccc(F)c3)O[C@@H](CO)[C@H]1O2	x	x	x	x	n
CN1C(=O)c2cc(NC(=O)Nc3cccc(Cl)c3)ccc2OC[C@@H]2O[C@@H](CC(=O)NCCc3ccncc3)CC[C@@H]21	x	x	x	x	n
CCOC(=O)c1ccc(CC(=O)c2ccc(O)cc2O)o1	n	n	n	n	x
Cn1ccc2c(-c3ccc(C(=O)O)cc3)cc3c(c21)C1CCC3C1 (stereo unspecified)	+	x	n	x	n
C[C@@H]1CN([C@@H](C)CO)C(=O)c2cc(C#CCN(C)C)cnc2O[C@@H]1CN(C)Cc1cccc(C(=O)O)c1	x	x	x	x	n
C[C@@H]1CN([C@H](C)CO)C(=O)c2cc(NC(=O)CCCN(C)C)ccc2O[C@@H](C)CCCCO[C@H]1CN(C)Cc1ccc2c(c1)OCO2	x	x	x	x	n
C=CCn1c(O)c(N=NC(=S)Nc2ccc(OC)c(Cl)c2)c2ccccc21	n	n	n	45.7	n
O=c1cc(Nc2ccc3c(c2)OCCO3)[nH]c(=O)n1C1CCCCC1	n	n	15	n	n
N#Cc1nc(-c2ccccc2F)oc1N1CCCC1	+	n	n	n	n
C[C@H](CO)N1C[C@H](C)[C@@H](CN(C)Cc2ccc(C(=O)Nc3ccccc3N)cc2)Oc2ccc(NC(=O)Cc3cn(C)c4ccccc34)cc2C1=O	x	x	x	x	n
O=C(Cn1c2c(c(-c3ccccc3Cl)cc1=O)CCC2)NCCCN1CCOCC1	n	n	n	31	n
COC(=O)C12CCc3c(ccc4cc(OC)ccc34)C1=CC(=O)C2 (stereo unspecified)	+	x	n	45.4	n
O=C(NCC[C@@H]1CC[C@H](NS(=O)(=O)Cc2ccccc2)[C@@H](CO)O1)C1CCCC1	x	x	x	x	n
Cc1oc2c(CN3CCCC3)c(O)ccc2c(=O)c1-c1ccccc1	118	n	n	n	n
N#C/C(=C\c1c(N2CCCCCC2)nc2ccccn2c1=O)C(=O)NC1CCS(=O)(=O)C1 (stereo unspecified)	n	n	n	n	n
Cc1c(CC(=O)NCC(C)C)c(=O)oc2cc3c(cc12)CCC(C)(C)O3	140.1	n	n	n	n
Cc1cc(C(=O)NN=Cc2ccc(-c3ccc(F)cc3)o2)c(C)o1	n	n	n	53	n
CCCCn1c(N)c(N(CCOC)C(=O)COC(=O)COc2c(C)cccc2C)c(=O)[nH]c1=O	n	n	n	n	x
CCc1nc2ccc(C(=O)NCCCn3ccnc3)cn2c1N(C)Cc1cc2ccccc2s1	n	x	9.2	n	n
